Pf growth 96h – P. falciparum growth inhibition at 96 hours | hit rate 6.9% among 320,000 | Potency, µM (highest dose often 28.7 µM), without a hit: at the highest dose activity change, negative = inhibition, hits mostly inhibitors | P. falciparum luciferase reporter growth, 96 h; note: % is set by controls: 0 for no effect and ±100 for the full control effect
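Compounds incubated with erythrocytes infected by luciferase-expressing P. falciparum (2% hematocrit, 0.05% parasitemia final) for 96 hours, 37 C in 5% CO2. Growth inhibition scored as decreased luciferase luminescence.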
Pf growth 48h – inhibits P. falciparum growth in the first generation, 48 h; Potency, µM (series often up to 28.7 µM), inactives show top-dose activity change, negative = inhibition, most hits filed as inhibitors; hit rate 5.9% among 310,000; P. falciparum luciferase growth in erythrocytes, 48 h; note: % is set by controls: 0 for no effect and ±100 for the full control effect
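Cell-based growth assay: transgenic P. falciparum expressing firefly luciferase, cultured in red cells within RPMI 1640 containing 0.5% w/v Albumax, 24 mM bicarbonate and gentamycin. A drop in luciferase activity indicates inhibition.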
Sm TGR inh – blocks Schistosoma mansoni thioredoxin glutathione reductase | Q962Y6 | purified TGR, DTNB reduction, TNB absorbance 405 nm | Potency, µM (series often up to 114 µM), for the others: top-dose activity change, negative = inhibition, usual class: inhibitors | hit rate 3% among 360,000; note: % is set by controls: 0 for no effect and ±100 for the full control effect; nearly all actives have a fitted effect of over 60% in size
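TGR 20 nM + NADPH 100 uM (dispensed conc.), cpd preinc 15 min RT; start with NADPH (500 uM addition) then DTNB (15 mM addition). Kinetic TNB absorbance, 405 nm filter. Four-parameter Hill fit across titration.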
SARS PLP yeast – SARS-CoV PLP inhibition in yeast | Potency, µM (highest dose often 32.9 µM), inactives show at the top dose activity, positive = growth rescue, actives largely listed as activators | hit rate 0.19% among 330,000 | S. cerevisiae expressing SARS-CoV PLpro, growth rescue; calls by dose curve; note: 0% is about no effect; nearly all actives have a fitted effect of over 55% in size
* marks the source's active call; other numbers are inactive results; u = inconclusive; x = no result shown; ! = a repeat was not active; [ ] = remark or other dose. In the library only some 12% were active in any assay of this set; here they are far more common. Unless noted, calls come from the whole dose curve; as a rule, active = well fitted curve in the direction sought with a large enough effect; inconclusive = small, poorly fitted or top-dose-only effect, or another doubt; inactive = no such curve, though single readings can be large; an effect the other way counts as inactive or inconclusive. Potency is the fitted concentration of half-maximal effect.

SMILES	Pf growth 96h	Pf growth 48h	Sm TGR inh	SARS PLP yeast
CCC(CC)C(=O)c1c[nH]c(C(=O)NCc2cccnc2)c1	59%	-10%	2%	0%
CCN(CC)S(=O)(=O)c1ccc(C(=O)Nc2cc(C)on2)cc1	7.4µM*	12µM*	4%	0%
Cc1csc(C(=O)O)c1NC(=O)c1ccc(F)cc1	30%	20%	89µM*	1%
Oc1ccc(COC2CCN(Cc3ccccc3)C2)c2cccnc12 (centres undefined)	12µM*	8.3µM*	45µM*	2%
O=C(O)CN1C(=O)/C(=C/c2ccccc2Br)Oc2ccccc21	37%	27%	0%	-3%
COc1ccc(CCNC(=O)c2ccc3c(c2)c(C)c(C)n3Cc2ccc(F)cc2)c(OC)c1OC	x	x	18%	x
CCN1CCN(C(=S)Nc2ccc3nc(N4CCN(CC)CC4)cc(C)c3c2)CC1	0%	6.6µM*	-6%	9%
OCCC1CN(Cc2ccccc2-c2ccco2)CCN1Cc1ccccc1 (centres undefined)	9.3µM*	u	u	0%
O=C(O)/C=C/S(=O)(=O)c1ccc2ccccc2c1	4%	1%	0.89µM*	-5%
COc1cc(Br)cc2cc(C(=O)N3CCOCC3)c(=O)oc12	3.3µM*	39%	-7%	3%
Cc1[nH]n(-c2cccc(Cl)c2)c(=O)c1-c1ccccc1	5.9µM*	x	-1%	-2%
CNC(=S)N/N=C(\C)c1ccc2c(c1)OCO2	u	24%	u	22%
O=C(CSc1ccc2c(c1)OCCO2)N1CCN(c2ccccc2O)CC1	7.4µM*	u	-29%	1%
O=C(COC(=O)C1CC2CCCC(C1)C2=O)NC1CCCCC1 (centres undefined)	-21%	3%	-11%	0%
Cc1cccc(-n2nnc(-c3nc(-c4cccs4)no3)c2N)c1	x	x	-2%	x
O=C(NCc1ccccc1Br)c1ccc2nc(N3CCCCC3)sc2c1	x	x	25%	x
Cc1cccc(N(C)C(=O)c2cnn(-c3ccccc3)c2C)c1	22%	-3%	-3%	-3%
CCOC(=O)C1=C(CSc2nc3ccccc3s2)NC(=O)NC1c1cc(C)ccc1C (centres undefined)	9.3µM*	u	-3%	-1%
Cc1ccc(NC(=O)C(C)Sc2nc(=O)cc(N)n2-c2cccc(C)c2)cc1 (centres undefined)	x	x	-8%	x
COc1ccc(CC(=O)NCc2ccc3c(c2)CCN3C(=O)c2ccc(C)cc2)cc1OC	x	x	4%	x
O=[N+]([O-])c1ccc(Cl)c(S(=O)(=O)/N=C(/Nc2cccnc2)c2ccccc2)c1	x	x	x	8%
COc1cc(C)c(N(C(C)=O)c2ccccc2)c(C)c1	x	5.9µM*	0%	14%
CC(C)(C)C(O)C(Cc1ccccc1Cl)n1cncn1 (centres undefined)	u	u	-7%	-5%
O=S(=O)(NCCc1nnc2ccc(SCc3ccccc3Cl)nn12)c1ccccc1	x	x	1%	x
COc1ccc(N(CC(=O)N2CCCCCC2)S(=O)(=O)c2ccccc2[N+](=O)[O-])c(OC)c1	-28%	12µM*	2%	0%
SMILES	Pf growth 96h	Pf growth 48h	Sm TGR inh	SARS PLP yeast
O=c1oc2cc([N+](=O)[O-])ccc2nc1/C=C(O)/C=C/c1ccccc1	-1%	-1%	35µM*	3%
CCOC(=O)C1=CC[C@@H](c2ccccc2Cl)N(S(=O)(=O)c2ccc(C)cc2)[C@H]1C(=O)OCC	u	13µM*	1%	-6%
Cc1cccc(N2CCN(Cc3nc(-c4ccc(F)cc4F)oc3C)CC2)n1	10µM*	0%	-13%	-2%
Cc1cc(OC(=O)c2cc(Cl)ccc2Cl)c([N+](=O)[O-])c(=O)[nH]1	65%	43%	-16%	3%
Cc1nc2c(-c3ccccc3)c(C)nn2c(C)c1CCC(=O)NCc1cccc(Cl)c1	x	x	0%	x
Cc1ccc(-n2c(=O)c3c(cnn3C)n(CC(=O)Nc3cccc(C)c3)c2=O)cc1	x	x	0%	x
CS(=O)(=O)c1ccc(Cl)c(NC(=O)c2cccc(-n3cnnn3)c2)c1	6%	-8%	-4%	-1%
O=C(Nc1ccccc1F)c1ccc2c(Cl)c3c(nc2c1)CCC3	x	x	2%	x
Cn1c(N)c(C(=O)COC(=O)/C=C/c2cccc(F)c2)c(=O)n(C)c1=O	-83%	12µM*	-2%	-1%
CC1=C(C(=O)Nc2ccccc2C(=O)NCc2ccccc2)SCCO1	u	u	12%	-16%
COc1cc2cnc(-c3ccccc3)c(-c3cc(OC)c(OC)c(OC)c3)c2cc1OC	3.7µM*	10µM*	3.2µM*	1%
Cc1cccc(C)c1NC(=O)CN(C)C(=O)c1ccccc1Sc1ccccc1C#N	u	9.3µM*	-1%	0%
COc1ccc(CN(C)Cc2c(O)ccc3cc(Br)ccc23)cc1OC	u	u	8.9µM*	0%
COc1cccc(OC)c1OCCCOc1ccc([N+](=O)[O-])cc1Cl	-2%	-7%	-1%	-29%
Cc1ccc(-c2nc3ncccc3o2)cc1NC(=O)c1ccc(-c2ccc(Cl)cc2)o1	x	x	-11%	x
Nc1nnc(SC2CC(=O)N(c3ccccc3)C2=O)s1 (centres undefined)	2%	x	2.5µM*	-34%
O=C(CSCc1ccccc1F)NCc1ccc(F)cc1	u	60%	10%	-2%
CCc1c(C)nc2nncn2c1Nc1ccc(C)c(F)c1	x	x	1%	x
CCn1nnc2cc(C(=O)Nc3ccc(C)c(Cl)c3)ccc21	x	x	3%	x
c1ccc(C2c3[nH]c4ccccc4c3CCN2Cc2cccn2-c2ccccn2)nc1 (centres undefined)	u	u	50µM*	0%
CN(C)C(CNC(=O)c1cccc(S(=O)(=O)N2CC3(C)CC2CC(C)(C)C3)c1)c1ccco1 (centres undefined)	17%[5.75 µM]	u	25µM*	3%
Cc1c(Cl)cccc1Nc1ccccc1C(=O)O	13µM*!	u	13%	-21%
CCC(C)(C)n1nnnc1C(c1ccc2ncccc2c1)N1CCN2CCCC2C1 (centres undefined)	142%	10µM*	-7%	-2%
O=C(c1coc2ccc(O)cc12)C1CC1	8.3µM*	40%	0%	-2%
CCN(CC)CCCN(Cc1cc2cc(OC)c(OC)cc2[nH]c1=O)C(=O)Nc1ccccc1	x	u	-12%	2%

Compound activity as filed in PubChem BioAssay.
